Cav3 T inh = inhibitors of human Cav3.2 T-type calcium channel; O95180; Cav3.2-expressing cells, Fluo-4 calcium fluorescence FDSS; stronger effect = lower value; B-score at 10 µM; 4% of 100,000 active;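 active = single-dose well whose peak fluorescence ratio is a statistical outlier from its plate by either plate-standardised score or position-corrected B-score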
CYP2C19 act = cytochrome P450 2C19 (human) activation; P33261; recombinant CYP2C19, luciferin-H EGE luminescence; stronger effect = higher value; 0 = fully inhibited enzyme, 1 = untreated enzyme; activation factor at 5 µM; 96,000 tested, under 10 active; AID 1025;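 active = activation factor of at least 2 at 5 µM in the primary screen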;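 also: 0 = wells with 2.5 mM tranylcypromine and 1 = vehicle-only wells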
Target sequence (P33261 whole entry, looked up): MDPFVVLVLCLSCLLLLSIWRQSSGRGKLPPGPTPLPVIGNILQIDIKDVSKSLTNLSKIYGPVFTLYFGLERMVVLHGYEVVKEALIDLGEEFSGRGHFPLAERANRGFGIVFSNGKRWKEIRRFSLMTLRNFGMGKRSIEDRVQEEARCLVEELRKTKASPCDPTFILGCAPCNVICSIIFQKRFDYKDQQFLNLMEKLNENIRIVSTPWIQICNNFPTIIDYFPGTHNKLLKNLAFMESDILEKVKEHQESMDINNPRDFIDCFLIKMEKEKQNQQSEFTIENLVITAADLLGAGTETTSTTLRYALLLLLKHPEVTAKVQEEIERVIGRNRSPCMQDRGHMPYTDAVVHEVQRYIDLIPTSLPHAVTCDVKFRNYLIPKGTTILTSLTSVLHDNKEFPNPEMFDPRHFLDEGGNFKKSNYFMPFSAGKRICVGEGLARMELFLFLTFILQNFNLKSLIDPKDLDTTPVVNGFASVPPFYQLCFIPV
CYP2C9 activ = activators of human CYP2C9; P11712; recombinant CYP2C9, luciferin-H conversion, luminescence; stronger effect = higher value; factor 1 = untreated enzyme, 0 = blocked; activation factor at 5 µM; 1.4% of 96,000 active;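 active = activation factor of 2 or more for CYP2C9 at a 5 µM dose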;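 also: 0 = sulfaphenazole-blocked wells and 1 = vehicle-only wells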
CYP2C9 inh = human CYP2C9 inhibition | P11712 | CYP2C9 Supersomes, luciferin-H conversion, luminescence | inhibition, % at 5 µM | 20% of 96,000 active | AID 777;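 active = blocking of liver enzyme CYP2C9 beyond about 50% at 5 µM, limit read from the data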
CYP2C19 inhib = human CYP2C19 inhibition; inhibition, % at 5 µM; 21% of 96,000 active; CYP2C19 Supersomes, luciferin-H EGE luminescence, 30 min; P33261; AID 778;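 active = CYP2C19 inhibition above a set limit at 5 µM in the primary screen, cut at about 50% in these data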;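 also: plate controls were negative control wells for no effect and 2.5 mM tranylcypromine positive control for full effect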
* marks the source's active call; other numbers are inactive results; / = not tested or not shown. Rows were chosen to be rich in hits. Some 27% of all compounds tested hit in one or more screens of this group.

SMILES	Cav3 T inh	CYP2C19 act	CYP2C9 activ	CYP2C9 inh	CYP2C19 inhib
COC(=O)c1c(NC(=O)CN2CCN(Cc3ccc4c(c3)OCO4)CC2)sc(C)c1C	-0.555	0.5	0.3	71.4*	50.3*
COCOc1cc(O)c(C(=O)/C=C/c2ccccc2)c(OCOC)c1	0.583	/	/	/	/
CCOC(=O)c1[nH]c2ccc(Br)cc2c1NC(=O)CCN1CCC(C(=O)OCC)CC1	-0.0277	0.2	0.5	49.4	76.4*
C=CCn1c(SCC(=O)c2cc(C)n(Cc3cccs3)c2C)nnc1-c1ccncc1	1.25	0.6	0.6	36.1	43.5
CCn1c(SCC(=O)Nc2nc3ccc(OC)cc3s2)nc2c1c(=O)n(C)c(=O)n2C	-0.956	0.7	0.4	62.4*	28.2
CS(=O)(=O)N(CC(=O)N1CCCC1)c1cccc(Cl)c1	/	0.4	0.9	6.4	56.8*
CC1CCN(C(=O)CSc2nncn2-c2ccccn2)CC1	0.187	1.1	1.2	-24.7	-6.4
O=C(CCc1ccccc1)Nc1cccc(NC(=O)CCc2ccccc2)c1	-2.58	0.5	0.1	88.1*	45.4
COCC(=O)n1nc(NCc2ccc(OC)cc2)nc1NCc1ccc(OC)cc1	-8.92*	0.8	0.6	37.0	21.2
CC(NC(=O)COc1ccccc1)C(c1ccccc1)N1CCN(C)CC1 (stereo not given)	-0.00775	0.5	0.9	13.6	46.5
CCCCC(CC)C(=O)NCCc1ccc(S(N)(=O)=O)cc1 (stereo not given)	-0.0156	0.9	0.4	58.9*	9.3
CCOCCn1c(CN(Cc2ccccc2)Cc2ccccc2)nc2c1c(=O)n(C)c(=O)n2C	-2.48	0.2	0.1	94.2*	76.4*
O=C(c1ccncc1)N1CCN(C(=O)c2cccc3ccccc23)CC1	0.503	0.5	0.7	29.6	47.5
CCc1nnc(NC(=O)CSc2nnc(-c3c[nH]c4ccccc34)n2C)s1	0.283	0.9	0.5	47.4	13.5
CCOc1cc(-c2cc(-c3ccccc3)nc(N)c2C#N)ccc1O	0.561	0.5	0.5	53.6*	52.2*
CCn1c(SCc2ccc(C#N)cc2)nnc1-c1cccc(Cl)c1	-1.21	0.3	0.9	14.4	65.0*
COc1ccc(-n2c(C)cc(C(=O)CSc3nn4c(=O)c(C(C)(C)C)nnc4s3)c2C)cc1	-4.34	0.4	0.2	78.1*	58.0*
CC(C)CC(=O)NC(NCC1CCCO1)C(Cl)(Cl)Cl (stereo not given)	0.34	0.4	0.7	31.8	57.0*
CC(=O)Nc1nc(C)c(-c2csc(Nc3cccc([N+](=O)[O-])c3)n2)s1	1.06	0.2	0.1	89.4*	82.7*
O=C(CSc1nc(-c2ccccc2)cc(=O)[nH]1)Nc1ccccn1	0.0351	1.1	1	3.8	-13.9
CCn1c(NCc2ccccc2Cl)nc2ccccc21	-1.8	/	/	/	/
CCCn1nc(NC(=O)CC(C)C)c2cc3ccccc3nc21	-0.37	0.9	0.7	28.0	11.5
O=C(CCCc1ccccc1)Nc1cccnc1	-0.00143	0.3	0.5	50.3*	74.9*
COc1ccccc1OCC(=O)NCC1CCCCC1	-0.641	0.1	1.1	-11.1	94.7*
CCOc1ccc(N(CC(=O)NC(C)CC)S(C)(=O)=O)cc1 (stereo not given)	0.418	0.4	0.7	30.4	64.8*
SMILES	Cav3 T inh	CYP2C19 act	CYP2C9 activ	CYP2C9 inh	CYP2C19 inhib
O=C(CSc1nnnn1-c1ccc(Cl)cc1)NC(=O)Nc1ccc2c(c1)OCCO2	0.987	/	/	/	/
CCOc1ccc(C2C(C(=O)c3ccco3)=C(O)C(=O)N2Cc2cccnc2)cc1 (stereo not given)	-0.519	1.1	0.7	29.3	-5.2
COc1cc(CNc2ccc3[nH]c(=O)[nH]c3c2)cc(Cl)c1OCC(=O)NC(C)(C)C	-0.569	0.2	0.3	71.4*	81.4*
CCN(C(=O)COc1cc(=O)n(C)c2ccccc12)c1cccc(Cl)c1	-0.00887	0.3	1.6	-56.6	69.1*
CC1CCc2nc(NC(=O)Cc3cccs3)sc2C1 (stereo not given)	-2.8	0.9	0.8	20.1	11.0
CC12CC(NC(=O)N1Cc1ccccc1)c1ccccc1O2 (stereo not given)	-5.4*	0.9	0.9	8.3	8.6
CCN(CC)C(=O)c1sc(NC(=O)Cc2ccccc2)c(C#N)c1C	0.348	/	/	/	/
Cc1cc(/C=N/n2cnnc2)c(C)n1-c1ccc(OCc2ccc(F)cc2)cc1	/	0.7	0.8	17.4	25.5
CCSC1=C(C#N)C(c2cccs2)C(C(=O)OC)=C(C)N1 (stereo not given)	-2.06	0.1	0.1	90.7*	87.8*

Source: PubChem
